Records with an inconclusive call do not appear. Activity calls are given as the source filed them. The call rests on the fitted dose curve; in most records, active means well fitted activation curve with a large enough effect in the signal ratio in the repeat runs (not every such curve was filed as active); inconclusive means weak or mixed curves; inactive means flat fitted curve, though single readings scatter; the % refers to the signal ratio.
Assay: qHTS assay to identify small molecule agonists of the hypoxia (HIF-1) signaling pathway (AID 1224846)
Settings: HRE-bla ME-180 cells, beta-lactamase ratio, 17 h; series mostly up to 76.8 µM
Text: U.S. Tox21 Program National Center for Advancing Translational Sciences [NCATS] NIH Chemical Genomics Center [NCGC] U.S. Environmental Protection Agency [EPA] National Institutes of Environmental Health Sciences [NIEHS] National Toxicology Program [NTP] U.S. Food and Drug Administration [FDA] Tox21 Assay Overview: Hypoxia-inducible factor-1 (HIF-1) is the major hypoxia-regulated transcription factor that controls cellular responses to low oxygen concentration. HIF-1 is composed of two subunits: hypoxia responsive HIF-1-alpha and constitutively expressed HIF-1-beta, which is also known as aryl hydrocarbon receptor nuclear translocator. During hypoxic conditions, HIF-1-alpha heterodimerizes with HIF-1-beta and translocates into the nucleus where the HIF-1 complex binds to the hypoxia-response element (HRE) and activates expression of target genes such as VEGF (vascular endothelial growth factor). The HIF-1 pathway is essential to normal growth and development, and is involved in the pathophysiology of cancer, inflammation, and ischemia. Using a beta-lactamase reporter-gene under control of the hypoxia response element, a cell-based assay [CellSensor(TM) HRE-bla ME-180 from Life Technologies, Carlsbad, CA] was used to measure hypoxia-induced signaling. Tox21 10K library compounds were measured for their ability to induce the reporter gene activity.
Tox21 Assay Protocol Summary: HRE-bla ME-180 cells were dispensed at 2,000 cells per well in 6 uL of assay medium containing 0.5% dialyzed FBS into black wall/clear-bottom 1536-well plates using a Multidrop Combi (Thermo Scientific, Waltham, MA) dispenser. After the assay plates were incubated at 37C and 5% CO2 for 5 hrs, 23 nL of compounds dissolved in DMSO, positive controls or DMSO only was transferred to each well of the assay plate using a Pintool station (Kalypsys, San Diego, CA). The assay plates were incubated at 37C and 5% CO2 for 17 hrs. One uL of LiveBLAzerTM B/G FRET substrate (CCF4-AM) (Life Technologies) was added to each well using a Flying Reagent Dispenser (Aurora Discovery, San Diego, CA).
For `O=NN1CCCC1`, the outcome was “inactive”.
In the case of `Nc1ccc(Cc2ccc(N)cc2)cc1`, the outcome is reported as “inactive”.
With `C#CC(C)(C)NC(=O)c1cc(Cl)cc(Cl)c1` the outcome was “inactive”.
With `COC(=O)c1ccccc1C(=O)OC` the outcome was “inactive”.
For `CC1OC(C)OC(C)O1` (stereo not given), the outcome was “inactive”.
In the case of `CCC[N+](=O)[O-]`, the outcome is reported as “inactive”.
For `CCCCCOC(=O)c1ccccc1C(=O)OCCCCC`, the outcome was “inactive”.
In the case of `Clc1ccc(Cl)cc1`, the outcome is reported as “inactive”.
In the case of `CC(C)C#N`, the outcome is reported as “inactive”.
With `CC(C)OC(=O)Nc1cccc(Cl)c1` the outcome was “inactive”.
With `Cc1cccc([N+](=O)[O-])c1` the outcome was “inactive”.
In the case of `CC(C)(C)OOC(=O)c1ccccc1`, the outcome is reported as “inactive”.
For `O=C1CCCN1`, the outcome was “inactive”.
For `CCNc1nc(NC(C)C)nc(SC)n1`, the outcome was “inactive”.
In the case of `CCCCN(CC)C(=O)SCCC`, the outcome is reported as “inactive”.
For `[N-]=[N+]=[N-]`, the outcome was “inactive”.
With `CCOP(OCC)OCC` the outcome was “inactive”.
With `O=C(NC(=O)c1c(F)cccc1F)Nc1cc(Cl)c(OC(F)(F)C(F)C(F)(F)F)cc1Cl` (stereo not given) the outcome was “inactive”.
For `Nc1c(Cl)c(Cl)nc(C(=O)O)c1Cl`, the outcome was “inactive”.
With `CC(=O)C=C(C)C` the outcome was “inactive”.
For `C=CCO`, the outcome was “inactive”.
For `[O-][Cl+2]([O-])O`, the outcome was “inactive”.
In the case of `Cc1cc(Cl)ccc1O`, the outcome is reported as “inactive”.
With `COCCl` the outcome was “inactive”.
In the case of `CCC12COCN1COC2`, the outcome is reported as “inactive”.
For `Cc1ccccc1O`, the outcome was “inactive”.
In the case of `COC(=O)NC(=S)Nc1ccccc1NC(=S)NC(=O)OC`, the outcome is reported as “inactive”.
For `Cc1ccc(N)cc1N`, the outcome was “inactive”.
In the case of `C1CC2OC2CC1C1CO1` (stereo not given), the outcome is reported as “inactive”.
For `OC(O)C(Cl)(Cl)Cl`, the outcome was “inactive”.
With `CC(C)=C[C@@H]1[C@@H](C(=O)OCc2coc(Cc3ccccc3)c2)C1(C)C` the outcome was “inactive”.
With `Nc1ccc(Oc2ccc(N)cc2)cc1` the outcome was “inactive”.
For `CCCN(CCC)N=O`, the outcome was “inactive”.
For `COc1ccc2c3c1O[C@H]1[C@@H](O)C=C[C@H]4[C@@H](C2)N(C)CC[C@@]341`, the outcome was “inactive”.
In the case of `Cc1[nH]c(=O)n(C(C)(C)C)c(=O)c1Cl`, the outcome is reported as “inactive”.
In the case of `c1ccc2c(c1)Oc1ccccc1O2`, the outcome is reported as “inactive”.
For `O=[N+]([O-])c1ccc([As](=O)(O)O)cc1`, the outcome was “inactive”.
For `Nc1ccccc1C(=O)O`, the outcome was “inactive”.
With `COC(=O)c1ccccc1N` the outcome was “inactive”.
In the case of `CCCCOC(=O)c1ccccc1C(=O)OCCCC`, the outcome is reported as “inactive”.
